Assay outcomes: PubChem BioAssay, National Center for Advancing Translational Sciences (NCATS)
RORgamma inh – qHTS for inhibitors of ROR gamma transcriptional activity; actives 5.4% (n = 310,000); Nuclear receptor ROR-gamma (Mus musculus), P51450; Potency, µM (titrated, usually from 53.6 µM), without a hit: at the highest dose activity change, negative = inhibition, usual class: inhibitors; Drosophila S2 Gal4-RORgamma UAS-luciferase reporter, 20 h; further: nearly all actives have a fitted effect of over 60% in size
Target sequence (P51450 whole entry, looked up, the tested form may be a part): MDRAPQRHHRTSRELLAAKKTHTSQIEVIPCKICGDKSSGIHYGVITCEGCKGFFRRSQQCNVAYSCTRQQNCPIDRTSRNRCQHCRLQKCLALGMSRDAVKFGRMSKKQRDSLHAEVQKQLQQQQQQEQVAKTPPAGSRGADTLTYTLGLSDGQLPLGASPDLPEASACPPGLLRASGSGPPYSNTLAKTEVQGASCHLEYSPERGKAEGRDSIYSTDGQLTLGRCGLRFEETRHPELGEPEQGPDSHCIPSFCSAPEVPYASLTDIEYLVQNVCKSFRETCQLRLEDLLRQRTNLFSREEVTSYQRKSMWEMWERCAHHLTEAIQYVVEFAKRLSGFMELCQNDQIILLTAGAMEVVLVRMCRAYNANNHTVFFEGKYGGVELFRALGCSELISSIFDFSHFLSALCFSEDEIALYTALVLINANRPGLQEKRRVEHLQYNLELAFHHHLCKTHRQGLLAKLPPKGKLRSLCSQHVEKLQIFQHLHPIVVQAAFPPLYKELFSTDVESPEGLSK
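Schneider cells (Drosophila), stable Gal4 DBD–ROR gamma + UAS-luc; 1 hr cmpd preincubation; Cu2+ induction 700 uM final; 20 hr ambient; luminescence.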
VP16 counter – VP16 counterscreen qHTS for inhibitors of ROR gamma transcriptional activity; Drosophila S2 Gal4-VP16 UAS-luciferase, luminescence, 20 h; Potency, µM (titrated, usually from 53.6 µM), without a hit: at the top dose activity, negative = inhibition, actives largely listed as inhibitors; actives 3.5% (n = 310,000); AID 2546, 2010;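 further: Gal4-VP16 expression switched on by copper sulfate through the metallothionein promoter; nearly all actives have a fitted effect of over 50% in size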
Luc counter – Counterscreen for Luciferase (Kinase-Glo TM) Inhibition | Kinase-Glo luciferase, ATP luminescence, 8 min | actives 0.28% (n = 200,000) | Luciferin 4-monooxygenase (Photuris pensylvanica), Q27757 | Potency, µM (titrated, usually from 38.3 µM), inactives show top-dose activity change, negative = inhibition, actives largely listed as inhibitors; further: nearly all actives have a fitted effect of over 60% in size
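Compound is pinned into ATP-containing buffer (10 uM ATP, imidazole pH 7.2, 7 mM MgCl2). Kinase-Glo luciferase reagent is then added. Light output is recorded following an 8-min room-temperature incubation.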
* hit, by the source's call; ! = not confirmed by another sample; [ ] = remark or other dose. Shown are actives, neighbours in structure and some others; about 6.2% of the full set was active somewhere. The call rests on the fitted dose curve; in most records, active means well fitted curve in the direction sought with a large enough effect; inconclusive means small, poorly fitted or top-dose-only effect, or another doubt; inactive means no such curve, though single readings can be large; an effect the other way counts as inactive or inconclusive. On the % scale 0 is the no-effect control and ±100 the full control effect; potency means the concentration at half of the fitted maximal effect.

Results for O=S(=O)(NCCO)c1cc[c]([Sb])cc1 ?
Luc counter: -4%[7.66 µM]

Results for Cc1ccc(C2(c3ccc(C)c(O)c3C)CCN(C)CC2)c(C)c1O ?
Luc counter: 1%[7.66 µM]

How did Cl.Cl.Cl.Cl.Cl.Cl.N.N.N.N.NNNNN.NNNNN.O.O.[Ru].[Ru].[Ru] do in these assays?
RORgamma inh: 18%; VP16 counter: -17%; Luc counter: -16%

What do the screens show for `CC1=C[C@H]2[C@]3(O)C(C=C(CO)C[C@]2(O)C1=O)[C@@H]1C(C)(C)[C@]1(O)[C@H](O)[C@H]3C` (some centres not stated)?
RORgamma inh: 2%; VP16 counter: 1%

How did CC[C@@]1(O)C(=O)OCc2c1cc1n(c2=O)Cc2cc3ccccc3nc2-1 do in these assays?
RORgamma inh: 0.056µM*; VP16 counter: inconclusive; Luc counter: 3%

How did C[C@@H]1OC=C2[C@@H](O)[C@H]3O[C@H]3C(=O)[C@@]23[C@H]1[C@H]1C2=C([C@@H](O)[C@H]4O[C@@H]4C2=O)[C@@H]3O[C@@H]1C do in these assays?
RORgamma inh: -44%[10 µM]; VP16 counter: 28%[10 µM]

Results for CC[C@]1(OC(=O)CN)C(=O)OCc2c1cc1n(c2=O)Cc2cc3ccccc3nc2-1 ?
Luc counter: -5%[7.66 µM]

How did c1csc(CN2CC[C@@]3(CCCNC3)C2)n1 do in these assays?
RORgamma inh: -18%; VP16 counter: -10%; Luc counter: -5%

What do the screens show for `N#CC(Cl)(Cl)Cl`?
RORgamma inh: 11%; VP16 counter: 1%

How did Cc1ccccc1-c1cncnc1NCCc1cnc[nH]1 do in these assays?
RORgamma inh: -30%; VP16 counter: -7%; Luc counter: -3%

How did ClCC[N+]12CC[N+](CCCl)(CC1)C2 (tested in a mixture with another compound) do in these assays?
Luc counter: -6%[7.66 µM]

Results for C[C@]12O[C@H](C[C@]1(O)CO)n1c3ccccc3c3c4c(c5c6ccccc6n2c5c31)CNC4=O ?
RORgamma inh: inconclusive; VP16 counter: 5.6µM*

How did COc1c(CC=C(C)C)c2c(c3oc(=O)c(-c4ccc(O)cc4)c(O)c13)C=CC(C)(C)O2 do in these assays?
RORgamma inh: 7%; VP16 counter: -10%; Luc counter: -2%

What do the screens show for `CCC1OC2(C)C(O)C(/C=C/C=C/C=C/c3oc(=O)cc(OC)c3C)OC1(C)C2OC(C)=O` (configuration not stated)?
RORgamma inh: 0.04µM*

How did CCC1=C(C[C@H]2NCCc3cc(OC)c(OC)cc32)C[C@H]2c3ccccc3CCN2C1 do in these assays?
Luc counter: -2%[7.66 µM]

What do the screens show for `COC(=O)[C@@]1(OC)C[C@@H]2O[C@@]1(C)n1c3ccccc3c3c4c(c5c6ccccc6n2c5c31)C(=O)N(C)C4`?
RORgamma inh: -8%[10 µM]; VP16 counter: -4%[10 µM]; Luc counter: 2%[39.9 µM]

Results for COC(C(=O)C(O)C(C)O)C1Cc2cc3cc(OC4CC(OC5CC(O)C(OC)C(C)O5)C(OC(C)=O)C(C)O4)c(C)c(O)c3c(O)c2C(=O)C1OC1CC(OC2CC(OC3CC(C)(O)C(OC(C)=O)C(C)O3)C(O)C(C)O2)C(O)C(C)O1 (configuration not stated) ?
RORgamma inh: 1.3µM*; VP16 counter: 1µM*

What do the screens show for `CC[C@@]1(O)C(=O)OCc2c1cc1n(c2=O)Cc2cc3c(O)cccc3nc2-1`?
RORgamma inh: 0.35µM*; VP16 counter: inconclusive

How did COc1cc(/C=C/[N+](=O)[O-])ccc1O do in these assays?
RORgamma inh: 4.5µM*; VP16 counter: 3.2µM*; Luc counter: -1%

How did O=C(O)[C@@H]1[C@H](C(=O)O)[C@]2(Cl)C(Cl)=C(Cl)[C@@]1(Cl)C2(Cl)Cl do in these assays?
Luc counter: -6%[7.66 µM]

What do the screens show for `CC#C[C@]1(O)CC[C@H]2C3C=C(C)C4=CC(=O)C=C[C@]4(C)[C@H]3[C@@H](O)C[C@@]21C` (some centres not stated)?
RORgamma inh: 42%; VP16 counter: 2%

How did CC(C)=CCCC1(C)C=Cc2c(O)c3c(c(CC=C(C)C)c2O1)OC12C(=CC4CC1C(C)(C)OC2(C/C=C(/C)C(=O)O)C4=O)C3=O (configuration not stated) do in these assays?
RORgamma inh: 3.2µM*; VP16 counter: 5µM*; Luc counter: -7%

Results for Cn1cc(C(=O)NC2CC2)c2ccccc21 ?
RORgamma inh: -4%; VP16 counter: -8%

How did CN1Cc2c(ccc3c2OCO3)C2C(O)Cc3cc4c(cc3C21)OCO4 (configuration not stated) do in these assays?
RORgamma inh: 5%; VP16 counter: -14%; Luc counter: 1%

How did C[C@@H]1C[C@H]2OC(=O)C3(CO3)[C@H]2[C@H](O)[C@]2(C)C(=O)C3OC3[C@@H]12 (some centres not stated) do in these assays?
RORgamma inh: 10µM*; VP16 counter: inconclusive

How did Cc1ccccc1CN1CCN(Cc2ccccc2)CC1 do in these assays?
RORgamma inh: 9%; VP16 counter: 1%; Luc counter: 1%

How did CCOC(=O)c1cc(CC)sc1/N=C/C1C(=O)NC(=S)NC1=O do in these assays?
RORgamma inh: -6%; VP16 counter: -2%; Luc counter: 0%

How did Cc1ccc(NC(=[OH+])c2cc3ccccc3cc2O)c(C)c1.Cc1ccc(NC(=[OH+])c2cc3ccccc3cc2O)c(C)c1.[Ni] do in these assays?
Luc counter: -7%[7.66 µM]

What do the screens show for `N#Cc1nn(-c2c(Cl)cc(C(F)(F)F)cc2Cl)c(N)c1S(=O)C(F)(F)F` (configuration not stated)?
RORgamma inh: inconclusive; VP16 counter: 20µM*; Luc counter: 0%[39.9 µM]

What do the screens show for `Nn1c(Cc2cccc3ccccc23)n[nH]c1=S`?
RORgamma inh: inconclusive; VP16 counter: 7%; Luc counter: 2%

What do the screens show for `CCCSP(=S)(OCC)Oc1ccc(Cl)cc1Cl` (configuration not stated)?
RORgamma inh: 8%; VP16 counter: 1%

What do the screens show for `Nc1c(C(=O)OC2CCCCC2)c2nc3ccccc3nc2n1CC1CCCO1` (configuration not stated)?
RORgamma inh: 11µM*; VP16 counter: -26%; Luc counter: 1%

How did CCCCn1c(=O)c(C(=O)Nc2ccccc2C)c(O)c2ccccc21 do in these assays?
RORgamma inh: inconclusive; VP16 counter: -24%

How did CC(C)OC(=O)c1c(N)n(CC2CCCO2)c2nc3ccccc3nc12 (configuration not stated) do in these assays?
RORgamma inh: -23%; VP16 counter: -8%; Luc counter: -1%

What do the screens show for `COC(=O)C(Cc1ccc(N(CCCl)CCCl)cc1)N=Cc1ccccc1O` (configuration not stated)?
RORgamma inh: 7.9µM*; VP16 counter: inconclusive

What do the screens show for `Cc1cc(-c2n[nH]c(=S)n2CC(C)C)cs1`?
RORgamma inh: 5µM*; VP16 counter: inconclusive; Luc counter: 1%
